Source: PubChem BioAssay (Tox21)
“And” between values parts separate entries of the source, which are not always exact repeats. Identical values can stand only once. The source made the active and inactive calls. Unless noted, calls follow the shape of the dose curve; as a rule, active = well fitted curve in the direction sought with a large enough effect in the repeat runs; inconclusive = weak or mixed curves; inactive = no such curve, though single readings can be large; an effect the other way counts as inactive or inconclusive.

How the values were obtained:
[1] = qHTS assay to identify small molecule antagonists of the thyroid receptor (TR) signaling pathway (AID 743065); also: nearly all actives have a fitted effect of over 55% in size; also: potency is read from the fitted curve at half-maximal effect
How it was run: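 GH3.TRE-Luc rat pituitary cells carrying two TR response elements driving luciferase were plated for 4 h, given compound plus 1 nM T3 (final), and incubated 23.5 h at 37 C. ONE-Glo luminescence measured reporter inhibition; CellTiter-Fluor fluorescence tracked cytotoxicity.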

[2] = tested on: thyroid hormone receptor (rat, GH3 cells); assay: qHTS assay to identify small molecule agonists of the thyroid receptor (TR) signaling pathway (AID 743066; calls by dose curve; also: potency is read from the fitted curve at half-maximal effect)
[3] = target: Estrogen receptor (Homo sapiens) (UniProt P03372); assay: qHTS assay to identify small molecule antagonists of the estrogen receptor alpha (ER-alpha) signaling pathway (AID 743069; active = well fitted curve in the direction sought with a large enough effect in the signal ratio in the repeat runs, not every such curve was filed as active; inconclusive = weak or mixed curves, or effect the other way; inactive = no such curve, though single readings can be large or run the other way; the % refers to the signal ratio; also: potency is read from the fitted curve at half-maximal effect)
How it was run: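 HEK293 cells stably carrying an ER-alpha-UAS-bla beta-lactamase reporter were pre-cultured overnight in 2% charcoal-stripped FBS medium. Test compounds in DMSO were added together with 17beta-estradiol for 18 hr at 37C. Read-out was fluorescence after 2 hr with LiveBLAzer B/G FRET substrate at room temperature.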

[4] = qHTS assay to identify small molecule antagonists of the estrogen receptor alpha (ER-alpha) signaling pathway - cell viability counter screen (AID 743074; calls by dose curve; also: nearly all actives have a fitted effect of over 45% in size)
[5] = target: Estrogen receptor (Homo sapiens) (UniProt P03372); assay: qHTS assay to identify small molecule agonists of the estrogen receptor alpha (ER-alpha) signaling pathway (AID 743075; calls by dose curve; also: potency is read from the fitted curve at half-maximal effect)
[6] = target: Estrogen receptor (Homo sapiens) (UniProt P03372); assay: qHTS assay to identify small molecule agonists of the estrogen receptor alpha (ER-alpha) signaling pathway using the BG1 cell line (AID 743079); conditions: BG1Luc4E2 cells, ERE-luciferase agonist, 22 h; activation: at 70.3 µM (top of the series); also: nearly all actives have a fitted effect of over 20% in size
[7] = qHTS assay to identify small molecule antagonists of the estrogen receptor alpha (ER-alpha) signaling pathway using the BG1 cell line (AID 743080; calls by dose curve;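 also: BG1 cells stimulated with 17beta-estradiol alongside compound; nearly all actives have a fitted effect of over 25% in size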)
How it was run: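 Seeding, 24 h rest, compound transfer from DMSO, 17beta-estradiol addition, 21.5 h incubation, CellTiter-Fluor (30 min, 37 C), then ONE-Glo (30 min, room temperature): this sequence was run on BG1-Luc-4E2 reporter cells.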

[8] = qHTS assay to identify small molecule antagonists of the estrogen receptor alpha (ER-alpha) signaling pathway using the BG1 cell line - cell viability counter screen (AID 743081);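 also: compound given together with 17beta-estradiol as the ER stimulus; nearly all actives have a fitted effect of over 45% in size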
Aromatase (Homo sapiens) = Aromatase (Homo sapiens) (UniProt P11511); assay: qHTS assay to identify aromatase inhibitors (AID 743083); also: nearly all actives have a fitted effect of over 55% in size; also: potency is read from the fitted curve at half-maximal effect
[9] = qHTS assay to identify aromatase inhibitors - cell viability counter screen (AID 743084);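 also: cells stimulated with testosterone during compound exposure; nearly all actives have a fitted effect of over 55% in size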; also: potency is read from the fitted curve at half-maximal effect
% is scaled to controls: 0 for no effect and ±100 for the full control effect.

Aromatase (Homo sapiens), sequence (P11511 whole entry, looked up): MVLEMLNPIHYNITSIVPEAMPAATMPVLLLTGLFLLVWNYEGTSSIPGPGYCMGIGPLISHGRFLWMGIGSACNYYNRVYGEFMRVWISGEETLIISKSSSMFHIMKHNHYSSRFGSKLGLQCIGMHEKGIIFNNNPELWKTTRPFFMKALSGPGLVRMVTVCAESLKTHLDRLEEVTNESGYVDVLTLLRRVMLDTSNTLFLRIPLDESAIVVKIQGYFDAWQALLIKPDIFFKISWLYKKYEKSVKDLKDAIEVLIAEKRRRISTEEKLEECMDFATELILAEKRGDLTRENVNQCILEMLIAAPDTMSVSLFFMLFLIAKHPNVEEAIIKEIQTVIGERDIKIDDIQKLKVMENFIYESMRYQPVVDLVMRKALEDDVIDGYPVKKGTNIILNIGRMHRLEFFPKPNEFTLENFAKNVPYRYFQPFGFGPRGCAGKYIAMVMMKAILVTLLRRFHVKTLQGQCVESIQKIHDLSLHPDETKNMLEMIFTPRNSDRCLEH
Estrogen receptor (Homo sapiens), sequence (P03372 whole entry, looked up): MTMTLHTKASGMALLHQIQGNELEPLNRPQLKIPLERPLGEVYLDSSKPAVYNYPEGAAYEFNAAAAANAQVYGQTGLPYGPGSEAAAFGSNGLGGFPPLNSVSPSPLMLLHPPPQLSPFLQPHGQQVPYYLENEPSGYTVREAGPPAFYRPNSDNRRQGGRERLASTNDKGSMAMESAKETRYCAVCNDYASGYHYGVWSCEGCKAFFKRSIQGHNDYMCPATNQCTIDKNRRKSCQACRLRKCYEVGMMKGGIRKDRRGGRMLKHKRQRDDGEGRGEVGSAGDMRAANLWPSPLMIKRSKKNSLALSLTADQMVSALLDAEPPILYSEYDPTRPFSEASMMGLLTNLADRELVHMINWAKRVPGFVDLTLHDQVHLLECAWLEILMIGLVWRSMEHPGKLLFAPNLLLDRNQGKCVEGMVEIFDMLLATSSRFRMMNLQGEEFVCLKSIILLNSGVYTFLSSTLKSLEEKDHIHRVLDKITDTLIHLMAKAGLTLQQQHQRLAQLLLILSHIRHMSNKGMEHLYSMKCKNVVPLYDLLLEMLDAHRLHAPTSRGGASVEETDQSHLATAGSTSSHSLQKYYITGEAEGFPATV

O=C(Cl)c1ccccc1F
inactive: Potency [1] | Potency [2] | Potency [3] | Potency [4] | Potency [5] | Potency [6] | Potency [7] | Potency [8] | Potency (Aromatase (Homo sapiens)) | Potency [9]

CCN(CC)CCN1C(=O)CN=C(c2ccccc2F)c2cc(Cl)ccc21
inactive: Potency [2] | Potency [3] | Potency [4] | Potency [5] | Potency [6] | Potency [7] | Potency [8] | Potency (Aromatase (Homo sapiens)) | Potency [9]
active: Potency [1] 23.7 µM

CCCCC/C=C\C/C=C\C/C=C\C/C=C\CCCC(=O)NCC(=O)O
inactive: activity, negative = inhibition [1] 6.65% [at 8.44 µM] | activation [2] 2.19% [at 8.08 µM] | activity, negative = inhibition [3] -29.7% [at 6.71 µM] | activity, negative = cytotoxicity [4] -15.9% [at 6.72 µM] | activation [5] -3.03% [at 6.71 µM] | activation [6] 2.37% [at 8.47 µM] | activity change, negative = inhibition [7] 0.823% [at 8.47 µM] | activity change, negative = cytotoxicity [8] 0.607% [at 8.47 µM] | activity, negative = inhibition (Aromatase (Homo sapiens)) 4.53% [at 8.47 µM] | activity change, negative = cytotoxicity [9] -2.83% [at 8.47 µM]

[O]=[Cr][O][Cr]=[O]
inactive: Potency [1] | Potency [2] | Potency [3] | Potency [4] | Potency [5] | Potency [6] | Potency [7] | Potency [8] | Potency (Aromatase (Homo sapiens)) | Potency [9]

CCCCc1ccccc1
inactive: Potency [1] | Potency [2] | Potency [3] | Potency [4] | Potency [5] | Potency [6] | Potency [7] | Potency [8] | Potency (Aromatase (Homo sapiens)) | Potency [9]

CC(Cc1ccc2c(c1)OCO2)NO (configuration not stated)
inactive: Potency [1] | Potency [2] | Potency [3] | Potency [4] | Potency [5] | Potency [6] | Potency [7] | Potency [8] | Potency (Aromatase (Homo sapiens)) | Potency [9]

CCC(C)c1cccc(C(C)CC)c1O (configuration not stated)
inactive: Potency [2] | Potency [3] | Potency [4] | Potency [5] | Potency [6] | Potency [7] | Potency [8]
active: Potency [1] 61.1 µM

Cc1cnc2c(C(=O)O)c(Cl)ccc2c1
inactive: Potency [1] | Potency [2] | Potency [3] | Potency [4] | Potency [5] | Potency [6] | Potency [7] | Potency [8] | Potency (Aromatase (Homo sapiens)) | Potency [9]

COc1cnc(OC)n2nc(NS(=O)(=O)c3c(OCC(F)F)cccc3C(F)(F)F)nc12
inactive: Potency [1] | Potency [2] | Potency [3] | Potency [4] | Potency [5] | Potency [6] | Potency [7] | Potency [8] | Potency (Aromatase (Homo sapiens)) | Potency [9]

CCCCN(CCCC)C(=S)S
inactive: Potency [1] | Potency [2] | Potency [3] | Potency [4] | Potency [5] | Potency [6] | Potency [7] | Potency [8] | Potency (Aromatase (Homo sapiens)) | Potency [9]

C=CCBr
inactive: Potency [1] | Potency [2] | Potency [3] | Potency [4] | Potency [5] | Potency [6] | Potency [7] | Potency [8] | Potency (Aromatase (Homo sapiens)) | Potency [9]

CN1[C@@H]2CC[C@H]1CC(O)C2 (some centres not stated)
inactive: Potency [1] | Potency [2] | Potency [3] | Potency [4] | Potency [5] | Potency [6] | Potency [7] | Potency [8] | Potency (Aromatase (Homo sapiens)) | Potency [9]

Nc1nc(N)nc(Cl)n1
inactive: Potency [1] | Potency [2] | Potency [3] | Potency [4] | Potency [5] | Potency [6] | Potency [7] | Potency [8] | Potency (Aromatase (Homo sapiens)) | Potency [9]

CC(C)Br
inactive: Potency [1] | Potency [2] | Potency [3] | Potency [4] | Potency [5] | Potency [6] | Potency [7] | Potency [8] | Potency (Aromatase (Homo sapiens)) | Potency [9]

S=C=Nc1ccccc1
inactive: Potency [1] | Potency [2] | Potency [3] | Potency [4] | Potency [5] | Potency [6] | Potency [7] | Potency [8] | Potency (Aromatase (Homo sapiens)) | Potency [9]

CC(Cc1ccc(OCC(=O)O)cc1)NCC(O)c1csc(C(F)(F)F)n1 (configuration not stated)
inactive: Potency [1] | Potency [3] | Potency [4] | Potency [5] | Potency [6] | Potency [7] | Potency [8] | Potency (Aromatase (Homo sapiens))
active: Potency [2] 77 µM

Oc1cccc(Cl)c1Cl
inactive: Potency [1] | Potency [2] | Potency [3] | Potency [4] | Potency [5] | Potency [6] | Potency [7] | Potency [8] | Potency (Aromatase (Homo sapiens)) | Potency [9]

O=P(Cl)(Cl)Cl
inactive: Potency [1] | Potency [2] | Potency [3] | Potency [4] | Potency [5] | Potency [6] | Potency [7] | Potency [8] | Potency (Aromatase (Homo sapiens)) | Potency [9]

CCOC(=O)Cc1ccccc1
inactive: Potency [1] | Potency [2] | Potency [3] | Potency [4] | Potency [5] | Potency [6] | Potency [7] | Potency [8] | Potency (Aromatase (Homo sapiens)) | Potency [9]

O=NN(CCO)CCO
inactive: Potency [1] | Potency [2] | Potency [3] | Potency [4] | Potency [5] | Potency [6] | Potency [7] | Potency [8] | Potency (Aromatase (Homo sapiens)) | Potency [9]

O=C1C(Cl)=C(Cl)C(=O)C(Cl)=C1Cl
inactive: Potency [2] | Potency [4] | Potency [6] | Potency [7] | Potency [8]
active: Potency [1] 9.65 µM and 5.45 µM | Potency [3] 54.9 µM [inconclusive] | Potency [5] 43.7 µM [activator] | Potency (Aromatase (Homo sapiens)) 9.65 µM and 9.69 µM | Potency [9] 10.8 µM and 13.7 µM
